Assay results as given in PubChem BioAssay AID624330 (Southern Research Specialized Biocontainment Screening …, 2012).
About 2,100 (0.62%) of roughly 340,000 compounds were called active.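 The calls were made as follows: active = first-screen hits whose inhibition reached a set limit at any dose in the follow-up dose series; inconclusive = inhibition above the set first-screen limit but never retested; inactive = the rest.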 Not all results are given here. Potency and affinity values are given separately.

biological target: Rac GTPase-activating protein 1 (Homo sapiens) (UniProt Q9H0H5); assay: MgcRacGAP GTPase-activating activity inhibitors, confirmation, biochemical, ADP Hunter fluorescence, primary and confirmatory (AID 624330); settings: MgcRacGAP-stimulated Rac1 GTP hydrolysis, at 30 µM, active compounds read high, GST-tagged Rac1 F28L mutant substrate;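 also: fluorescence reports GDP produced by GAP-driven GTP hydrolysis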
Sequence (Q9H0H5 whole entry, looked up): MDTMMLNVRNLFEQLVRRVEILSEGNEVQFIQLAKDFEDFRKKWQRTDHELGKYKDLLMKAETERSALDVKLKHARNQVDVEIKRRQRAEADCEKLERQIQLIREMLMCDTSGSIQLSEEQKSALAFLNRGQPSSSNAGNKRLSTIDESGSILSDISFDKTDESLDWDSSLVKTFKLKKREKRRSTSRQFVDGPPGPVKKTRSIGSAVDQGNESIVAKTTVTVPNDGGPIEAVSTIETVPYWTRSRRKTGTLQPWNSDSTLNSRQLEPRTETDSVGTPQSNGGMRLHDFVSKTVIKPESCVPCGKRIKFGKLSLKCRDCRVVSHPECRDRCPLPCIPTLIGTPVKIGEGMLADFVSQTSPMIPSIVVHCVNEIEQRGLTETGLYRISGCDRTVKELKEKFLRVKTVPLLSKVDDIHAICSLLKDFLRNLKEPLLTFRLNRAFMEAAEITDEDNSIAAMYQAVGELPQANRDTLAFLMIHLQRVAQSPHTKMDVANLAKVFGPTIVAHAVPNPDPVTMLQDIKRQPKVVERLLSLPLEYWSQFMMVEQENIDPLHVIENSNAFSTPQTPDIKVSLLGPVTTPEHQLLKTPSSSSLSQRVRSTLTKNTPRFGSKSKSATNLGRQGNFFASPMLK

inhibition, inactive:
CN(C)CC1(c2ccccc2)CCCC1 -6.5%
CC1CCCCN1C(=S)Nc1ccc(OC(F)F)cc1 (configuration not stated) 2.05%
O=c1[nH]c2ccccc2cc1CN(Cc1ccco1)S(=O)(=O)c1ccccc1 5.99%
CC(C)(C)NC(=O)C(c1ccc(-c2ccccc2)cc1)N(C[C@H]1CC[C@@H]([C@@H]2CC[C@H](CO)O2)O1)C(=O)c1ccccc1F (some centres not stated) 3.69%
O=C(O)Cn1nc(-c2ccccc2)ccc1=O -3.67%
COc1ccc(-c2csc(/C(C#N)=C/Nc3ccc4c(c3)OCCO4)n2)cc1 2.83%
Cc1ccc(-c2csc(/C(C#N)=C/Nc3ccc4c(c3)OCCO4)n2)cc1 16.1%
CCN(CC)CCOC(=O)c1ccc(N/C=C(/C#N)c2nc(-c3ccc(OC)cc3)cs2)cc1 10.3%
CCN(CC)CCOC(=O)c1ccc(N/C=C(/C#N)c2nc(-c3cc4ccccc4oc3=O)cs2)cc1 26.6%
c1ccc(-c2ncc(CSc3nncn3-c3ccccc3)s2)cc1 1.96%
Cn1cc(SCC(=O)Nc2ccc3c(c2)OCO3)c2ccccc21 5.29%
O=C(NCc1ccccc1Cl)c1ccccc1CCc1ccccc1 6.88%
CCc1ccc(NC(=O)C2=CC=CN3CCS(=O)(=O)N=C23)cc1 7.78%
Cc1ccc(NC(=O)C2=CC=CN3CCS(=O)(=O)N=C23)cc1 2.18%
CN(C)C(=O)CCc1nc2sc3c(c2c(=O)[nH]1)CCCC3 18%
NC(=O)Cn1cc(/C=N\NS(=O)(=O)c2ccc(Cl)cc2)c2ccccc21 20%
COC(=O)c1ccc(NC(=S)N2CCN(Cc3ccc(Cl)cc3)CC2)cc1 -0.55%
CSC1=NSC2=NC(=O)/C(=C/c3coc4ccc(O)cc4c3=O)C(=N)N12 14.1%
O=C1NC(=S)S/C1=C\c1coc2ccc(O)cc2c1=O 7.3%
O=C1NN(c2ccccc2)C(=O)/C1=C\c1coc2ccc(O)cc2c1=O 23.8%
CN1C(=O)/C(=C/c2coc3ccc(O)cc3c2=O)SC1=S 11.2%
COc1ccc(CCNC(=O)c2cccc(S(=O)(=O)N3CCCCC3)c2)cc1 8.12%
C[C@H]1CN([C@@H](C)CO)C(=O)c2cccc(NC(=O)Nc3ccc(F)cc3)c2O[C@@H]1CN(C)Cc1ccc(C(=O)O)cc1 2.98%
O=C(NCc1ccccn1)C1Nc2ccc(C(F)(F)F)cc2C2C=CCC12 (configuration not stated) 24.7%
O=c1cc(CNc2cc(Cl)ccc2Cl)nc2sccn12 2.5%
CCN(CC)C(=O)C(Sc1nnnn1-c1ccc(O)cc1)c1ccccc1 (configuration not stated) 3.92%
Cc1c(Br)cnn1C(C)C(=O)N1CCN(c2ccc(F)cc2)CC1 (configuration not stated) 3.49%
COc1cc(/C=C/C(=O)OCC(=O)Nc2ccc(Cl)cn2)ccc1O 21.2%
COc1cc(/C=C/C(=O)OCC(=O)Nc2ccc([N+](=O)[O-])cc2)ccc1O 4.8%
COc1cc(/C=C/C(=O)OCC(=O)Nc2cc(C)c(C)cc2[N+](=O)[O-])ccc1O 9.32%
O=C(/C=C/c1cccc(Cl)c1)OCc1cn2cc(Cl)ccc2n1 11.7%
COc1cc(NC(=O)COC(=O)/C=C/c2ccc(OC)c(OC)c2)cc(OC)c1 -0.81%
O=C(COC(=O)/C=C/c1cccc(F)c1)Nc1ccccc1 -19.5%
COc1cc(/C=C/C(=O)OCC(=O)Nc2ccccc2Sc2ccc(Cl)cc2)ccc1O 16.7%
COc1cccc(/C=C/C(=O)NCc2cn3cc(Cl)ccc3n2)c1 2.4%
CCOc1cc(CNCC2CCCO2)cc(Br)c1OCC(N)=O (configuration not stated) 3.03%
CCn1ncc(CN2CCN(C(=O)Nc3ccccc3C(=O)OC)CC2)c1C 6.62%
O=C(Cn1ncn2c(cc3ccccc32)c1=O)NCCCc1ccccc1 1.38%
CC(C)(C)NC(=O)CN1C(=O)/C(=C/c2ccccc2)SC1=S 9.16%
CCC(Cc1ccccc1)NC(=O)CCc1ccccc1 (configuration not stated) 7.57%
O=C(OCN1C(=O)C(=O)c2ccccc21)c1ccc(Cl)cc1 7.35%
CCCCn1c(N)c(N(Cc2ccccc2OC)C(=O)COc2ccc(F)cc2Cl)c(=O)[nH]c1=O 4.08%
CCOC(=O)C1=C(COC(=O)/C=C/c2ccc(OC)c(OC)c2)NC(=O)NC1C (configuration not stated) -0.71%
CCOC(=O)C1=C(COC(=O)/C=C/c2ccc(OCC)c(OC)c2)NC(=O)NC1C (configuration not stated) 9.47%
COc1ccc(-c2cc(C3CCN(Cc4cccc(C(F)(F)F)c4)CC3)[nH]n2)cc1 9.81%
CC(C)c1ccc2nc(NC(=O)C3CC3)sc2c1 9.94%
COc1ccccc1NC(=O)c1ccccc1S(=O)(=O)c1ccc([N+](=O)[O-])cc1 11.4%
c1ccc(Nc2ccccn2)cc1 1.32%
c1ccc(Nc2cccc(Nc3ccccc3)n2)cc1 16.6%
Cc1ccc(NC(=O)CSc2ccc3c(c2)OCCO3)c(O)c1 8.94%
CC(=O)c1ccc(N2CCN(C(=O)COc3ccc4c(c3)CCC4)CC2)cc1 5.57%
O=C(O)c1ccc2c(c1)S(=O)(=O)c1cc(N3CCN(c4cnccn4)CC3)ccc1C2=O 13.8%
O=C(Cn1[nH]c(=O)c2ccccc2c1=O)NC1CCN(Cc2ccccc2)CC1 5.55%
COc1cc(C)c(S(=O)(=O)N2CCCC2)cc1C(C)C 3.94%
COc1cc(C)c(-c2cc(C(=O)O)c(C)o2)cc1C(C)C 8.02%
Nc1ccc2c(=O)[nH][nH]c(=O)c2c1 3.77%
Nc1ccc2c(c1)[nH]c(=O)c1ccccc12 21.4%
C[C@H](CO)N1C[C@H](C)[C@@H](CN(C)S(=O)(=O)c2cccs2)Oc2ccc(NC(=O)NC3CCCCC3)cc2C1=O 3.35%
Cn1ccnc1Sc1nc2c(c(=O)n(C)c(=O)n2C)n1C 1.94%
COc1cc(C(=O)Nc2cccc(S(=O)(=O)N3CCCC3)c2)c([N+](=O)[O-])cc1OC 4.7%
Cn1c(=S)[nH]c2ccccc21 11.4%
S=c1[nH]nc2nnc3ccccc3n12 17.6%
COc1cc(NC(=O)c2cccc(F)c2)cc(OC)c1OC 8.45%
C=CCn1c2ccccc2c2n[nH]c(=S)nc21 3.05%
COCCNC(=O)c1c[nH]c2ccc(S(=O)(=O)N3CCC4(CC3)OCCO4)cc2c1=O 10.7%
N#Cc1ccccc1N=C1CCCN1Cc1ccccc1 16.7%
Cc1ccc(N=C2CCCCCN2C)c(C#N)c1 3.58%
CCc1ccc(OCC(O)Cn2c(N3CCCCC3)nc3c2c(=O)[nH]c(=O)n3C)cc1 (configuration not stated) -4.27%
O=C(Nc1ccccc1Cl)OCC#CCOC(=O)Nc1ccccc1Cl 11%
O=C(Nc1ccccc1Cl)Oc1ccc(Cl)cc1Cl 9.61%
C[C@@H]1CN([C@@H](C)CO)C(=O)CCCn2nncc2CO[C@H]1CN(C)C(=O)Nc1ccc(N2CCCCC2)cc1 11.5%
O=C(CCN1C(=O)/C(=C/c2ccccc2Cl)SC1=S)NN1CCOCC1 4.7%
Cn1nccc1NC(=O)Nc1cccc(Cl)c1Cl 2.52%
CC(C)(C)c1nnc(N/N=C/c2ccc(Br)cc2)n(N)c1=O 9.58%
CC(C)(C)c1nnc(N/N=C/c2ccccc2)n(N)c1=O 8.65%
CCOc1ccc(NC(=O)CN(C)C(=O)c2cn(-c3ccc(F)cc3)nc2-c2cccc(OC)c2)cc1OCC 0.09%
CC(OC(=O)/C=C/c1ccccc1)C(=O)Nc1ccc2c(c1)OCCO2 (configuration not stated) 9.16%
O=C(NCCc1nc2ccccc2[nH]1)Nc1ccccc1 8.22%
COc1ccc(NC(=O)c2cc(OC)c(OC)c(OC)c2)cn1 7.64%
COc1ccc(NC(=O)c2cccc(Oc3ccccc3)c2)cn1 4.7%
COc1cccc(C(=O)Nc2cccc(NC(C)=O)c2)c1 10.6%
NS(=O)(=O)c1cccc(NC(=O)c2cccc(-c3ccc(O)cc3)c2)c1 12.5%
CCOc1ccc(N(C(C)C(=O)Nc2ccc(OC)cc2)S(C)(=O)=O)cc1 (configuration not stated) 9.57%
Cc1ccc(NC(=O)COC(=O)c2cc(Cl)ccc2[N+](=O)[O-])cc1 9%
O=C1c2c(O)cc(O)cc2O[C@H](c2ccc(O)c(O)c2)[C@H]1O 13.3%
O=C(c1c(O)cc(O)cc1O)C1c2c(cc(O)c3c2O[C@H](c2ccc(O)cc2)[C@@H](O)C3)OC1c1ccc(O)cc1 (some centres not stated) 12.8%
COc1cc2c3c([nH]c2cc1F)C(=O)NCC3 9.04%
O=[N+]([O-])c1cccc(CSc2nc3ccccc3[nH]2)c1 3.52%
CCN(CC(=O)Nc1cc(Cl)ccc1C)C(=O)COc1ccccc1F -0.45%
CCCOc1ccc(/C=N/Nc2ccccn2)cc1OC 13.1%
CCOc1ccc(/C=N/Nc2ccccn2)cc1OC 6.25%
Cc1ccc(N/N=C/c2ccc(N3CCOCC3)cc2)cc1C 24.2%
C(=N\n1cnnc1)/c1ccc(N2CCOCC2)cc1 8.48%
COc1cc(/C=N/Nc2ccccn2)ccc1OCC(C)C 1.63%
Clc1ccc(/C=N/Nc2ccccn2)cc1 11.1%
Brc1ccc(/C=N/Nc2ccccn2)cc1 10.9%
C=CCOc1ccc(/C=N/Nc2ccccn2)cc1OC 9.55%
